Results published in PubChem BioAssay (EPA / NIEHS).
Values joined by “and” are separate entries in the source; they are usually repeats but may differ in a detail not shown here. Equal entries are not always repeated. Records with an inconclusive call do not appear. A structure can be active in one record and inactive in another. Active and inactive are the calls of the source. Rule for the calls: active = hit-call score of the fitted dose curve at least 0.9, where 1 is the maximum; inconclusive = response in the unintended direction; inactive = score below 0.9.

Experiments:
[1] = test system: Thyroperoxidase (TPO), gene 445522; experiment: CCTE_Simmons_GUA_TPO: CCTE's Guaiacol Assay for Thyroperoxidase (TPO) Inhibition, Simmons Lab (AID 2283750)
Outline: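 Porcine thyroid microsomes (25 ug) in 200mM potassium phosphate, preincubated 30 s at 37C with compound (8 concentrations, 5 nM–87.5 uM) and 35mM guaiacol; 1mM H2O2 starts reaction. Absorbance change at 450nm over first 80 s; loss of signal versus DMSO, three replicates.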

[2] = ArunA_Migration_hNP: ArunA Biomedical's Oris Neuroprogenitor (hNP) Cell Migration Assay (AID 2283754)
Outline: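 Readout is calcein-AM fluorescence (ex494/em517) of cells migrating into the detection zone, relative to DMSO. hNP1 cells (H9-derived) grown on Matrigel behind stoppers 16 h, then stoppers pulled and chemical applied 72 h; cytochalasin D as control.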

[3] = ArunA_NOG_NeuritesPerNeuron: ArunA Biomedical's Neurite Outgrowth (NOG) Assay for Neurites Per Neuron (AID 2283758)
Outline: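 Differentiated human H9-derived neurons exposed to chemicals for 48 h from seeding, then stained with Hoechst and βIII-tubulin/DyLight 488. Automated imaging counted neurites (processes >10 um) per valid neuron; loss of signal versus DMSO scored.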

[4] = ArunA_NOG_BranchPointsPerNeurite: ArunA Biomedical's Neurite Outgrowth (NOG) Assay for Branch Points Per Neurite (AID 2283759)
Outline: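 Automated image analysis traced neurites (processes >10 um) from valid cell bodies after Hoechst and βIII-tubulin staining. hNN cells from H9 embryonic stem cells, 48 h exposure. Fitted bidirectionally against DMSO.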

[5] = ArunA_NOG_NeuriteLength: ArunA Biomedical's Neurite Outgrowth (NOG) Assay for Neurite Length (AID 2283757)
Outline: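 Total neurite length per neuron, from traced βIII-tubulin-labelled processes longer than 10 um on viable Hoechst-gated cells, was scored as decrease from DMSO. Cells were hESC (H9)-derived neurons given 48 h chemical exposure immediately after seeding.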

[6] = test system: chicken Androgen Receptor (AR), gene 422165; experiment: ATG_chAR_XSP1: Attagene TRANS-FACTORIAL Multi-Species (XSP1) HepG2 Assay for chicken Androgen Receptor (AR) (AID 2283768)
Outline: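 Reporter mRNA read by RT-PCR with fluorescent labelling and capillary electrophoresis 24 h after chemical dosing of transiently transfected HepG2 cells. Chicken AR-Gal4 chimera, partially stimulated with 3 nM 6-alpha-fluorotestosterone; activity fitted upward relative to DMSO.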

[7] = test system: frog Androgen Receptor (AR), gene 399456; experiment: ATG_frAR_XSP1: Attagene TRANS-FACTORIAL Multi-Species (XSP1) HepG2 Assay for frog Androgen Receptor (AR) (AID 2283770)
[8] = test system: zebrafish Androgen Receptor (AR), gene 100005148; experiment: ATG_zfAR_XSP1: Attagene TRANS-FACTORIAL Multi-Species (XSP1) HepG2 Assay for zebrafish Androgen Receptor (AR) (AID 2283771)
Outline: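 Gain-of-signal versus DMSO was measured as reporter transcripts quantified by RT-PCR, fluorescent labelling and capillary electrophoresis after 24 h chemical exposure. The cells were HepG2 expressing a chimeric zebrafish AR-GAL4, co-stimulated with 3 nM 6-alpha-fluorotestosterone.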

[9] = Tanguay_ZF_120hpf_ActivityScore_legacy: (Legacy) Oregon State University Tanguay Lab 120 Hour Post-fertilization zebrafish Assay Score for Activity (AID 2283742)
Outline: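 Dechorionated 5D embryos, one per well, static exposure 6–120 hpf, 28C, sealed and dark; final DMSO 0.64% (vol/vol). Brightfield binary scoring of mortality plus 18 endpoints; gain-of-signal fit versus DMSO baseline.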

[10] = ACEA_AR_agonist_AUC_viability: ACEA Biosciences xCELLigence Real-Time Cell Analysis on Androgen Receptor Agonism for Viability (AID 2283775);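 for AC50: viability read 80 hours after compound addition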
Outline: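 Viability endpoint from xCELLigence impedance in 22Rv1 prostate cells at 80 h. Eight-point series, 100 uM maximum final.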

[11] = ACEA_AR_antagonist_AUC_viability: ACEA Biosciences xCELLigence Real-Time Cell Analysis on Androgen Receptor Antagonism for Viability (AID 2283776);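 note: 22Rv1 human prostate cancer cells growing on impedance electrode plates; area under impedance growth curve at 80 h after dosing as viability; hits lower the growth signal relative to DMSO meaning cytotoxicity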
Outline: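 Real-time electrical impedance tracks 22Rv1 proliferation after continuous compound exposure (top 100 uM final, 1:4 steps, 8 concentrations). The 80 h area-under-curve serves as the cytotoxicity readout relative to DMSO.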

[12] = molecular target: zebrafish Estrogen Receptor (ESR1), esr1 (gene 259252) (UniProt P57717); experiment: ATG_zfER1_XSP1: Attagene TRANS-FACTORIAL Multi-Species (XSP1) HepG2 Assay for zebrafish Estrogen Receptor (ESR1) (AID 2283772)
Chain of zebrafish Estrogen Receptor (ESR1), esr1 (gene 259252) (P57717 whole entry, looked up, the tested form may be a part): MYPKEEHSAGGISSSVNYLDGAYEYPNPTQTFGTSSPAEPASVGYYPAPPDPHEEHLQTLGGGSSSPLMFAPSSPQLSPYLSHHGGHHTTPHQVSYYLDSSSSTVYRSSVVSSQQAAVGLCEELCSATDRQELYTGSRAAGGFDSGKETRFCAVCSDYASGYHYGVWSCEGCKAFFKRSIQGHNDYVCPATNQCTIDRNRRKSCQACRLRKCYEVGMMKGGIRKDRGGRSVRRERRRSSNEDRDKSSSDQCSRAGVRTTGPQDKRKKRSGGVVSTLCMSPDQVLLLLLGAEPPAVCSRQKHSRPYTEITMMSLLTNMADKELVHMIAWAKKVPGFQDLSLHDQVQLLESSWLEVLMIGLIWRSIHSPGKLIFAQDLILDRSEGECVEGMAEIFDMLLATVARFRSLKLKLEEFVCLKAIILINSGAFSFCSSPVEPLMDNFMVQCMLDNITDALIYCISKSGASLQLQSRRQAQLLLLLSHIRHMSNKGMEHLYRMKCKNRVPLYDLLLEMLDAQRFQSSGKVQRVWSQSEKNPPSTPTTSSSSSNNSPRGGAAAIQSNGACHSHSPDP
Outline: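 Transfect HepG2 with GAL4-UAS multi-reporter constructs; treat 24 h (medium carries 3 nM 6-alpha-fluorotestosterone); extract RNA, reverse-transcribe, PCR-amplify, FAM-label, digest with HpaI; resolve by capillary electrophoresis and compare against DMSO baseline.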

[13] = test system: zebrafish Estrogen Receptor (ESR2B), gene 317733; experiment: ATG_zfER2b_XSP1: Attagene TRANS-FACTORIAL Multi-Species (XSP1) HepG2 Assay for zebrafish Estrogen Receptor (ESR2B) (AID 2283773)
Outline: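 Multiplexed TRANS format in transfected HepG2 liver cells, chimeric NR-Gal4 from zebrafish ESR2B. 24 h dosing; medium contains 3 nM 6-alpha-fluorotestosterone. mRNA induction by RT-PCR/CE, positive direction vs DMSO.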

[14] = test system: frog Estrogen Receptor (ESR2), gene 100174814; experiment: ATG_frER2_XSP1: Attagene TRANS-FACTORIAL Multi-Species (XSP1) HepG2 Assay for frog Estrogen Receptor (ESR2) (AID 2283774)
Outline: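 HepG2, transient MRTU transfection (GAL4-UAS reporters, exogenous NR-Gal4 chimeras); 24 h compound exposure; 3 nM 6α-fluorotestosterone co-added; total RNA → RT-PCR → 6-FAM primer extension → HpaI → CE. Positive direction vs DMSO.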

[15] = molecular target: Luciferin 4-monooxygenase (Photinus pyralis) (UniProt P08659); experiment: CCTE_Simmons_QuantiLum_inhib_2: CCTE's Firefly Luciferase Inhibition Assay, Simmons Lab (AID 2283767);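 for AC50: potency for inhibitors that lower luciferase luminescence relative to DMSO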
Chain of Luciferin 4-monooxygenase (Photinus pyralis) (P08659 whole entry, looked up): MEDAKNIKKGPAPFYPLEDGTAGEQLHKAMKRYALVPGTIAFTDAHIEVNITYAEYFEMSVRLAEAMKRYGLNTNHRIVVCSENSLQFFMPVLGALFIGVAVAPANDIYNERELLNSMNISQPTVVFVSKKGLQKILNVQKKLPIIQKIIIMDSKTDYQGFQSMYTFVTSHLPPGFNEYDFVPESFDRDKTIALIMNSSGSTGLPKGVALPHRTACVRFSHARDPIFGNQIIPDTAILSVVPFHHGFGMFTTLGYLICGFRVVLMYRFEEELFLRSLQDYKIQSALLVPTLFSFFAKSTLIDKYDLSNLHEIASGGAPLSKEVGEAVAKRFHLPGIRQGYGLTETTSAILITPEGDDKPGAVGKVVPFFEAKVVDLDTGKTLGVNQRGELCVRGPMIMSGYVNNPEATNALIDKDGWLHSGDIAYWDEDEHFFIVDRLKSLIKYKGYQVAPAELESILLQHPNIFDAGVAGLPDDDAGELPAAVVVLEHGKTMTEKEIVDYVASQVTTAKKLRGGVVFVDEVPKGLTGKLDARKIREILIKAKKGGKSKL
Outline: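 Cell-free QuantiLum luciferase, 5 ng/well; compounds 5 nM–87.5 uM final, 8 conc, 0.5% DMSO; 30 min, 37C, dark. Detection reagent (150 uM D-luciferin, 147 uM dATP, CoA, DTT, pH 7.8 final) injected per well, kinetic luminescence. Triplicate biological replicates.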

Structure (SMILES): N[C@@H](Cc1cc(I)c(Oc2ccc(O)c(I)c2)c(I)c1)C(=O)O
- AC50 [1]: 13.1 µM (active)

Structure (SMILES): CSC(=O)c1cccc2nnsc12
- outcome [1]: inactive

Structure (SMILES): CC(C)(c1ccc(O)cc1)c1ccc(O)cc1
- outcome [2]: inactive
- outcome [3]: inactive

Structure (SMILES): CC(C)CCCCCCc1ccc(O)cc1
- AC50 [2]: 17 µM (active)
- outcome [4]: inactive

Structure (SMILES): S=C(S)NCCNC(=S)S.[Mn+2].[S-]C([S-])=NCCN=C([S-])[S-].[Zn+2]
- outcome [5]: inactive
- outcome [3]: inactive

Structure (SMILES): O=C(c1ccc(O)cc1O)c1ccc(O)cc1O
- AC50 [6]: 0.133 µM (active)
- AC50 [7]: 2.75 µM (active)

Structure (SMILES): CCCCC(CC)COC(=O)c1ccccc1C(=O)O (stereo not drawn)
- AC50 [6]: 26.5 µM (active)
- outcome [7]: inactive
- outcome [8]: inactive

Structure (SMILES): CCCOC(=O)NCCCN(C)C
- outcome [9]: inactive
- outcome [10]: inactive

Structure (SMILES): O=C(O)c1ccccc1
- outcome [9]: inactive
- outcome [10]: inactive

Structure (SMILES): CCC(C)OC(=O)N1CCCCC1CCO (stereo not drawn)
- outcome [10]: inactive
- outcome [11]: inactive

Structure (SMILES): CCCCC(CC)CN1C(=O)C2C3C=CC(C3)C2C1=O (stereo not drawn)
- outcome [8]: inactive
- outcome [12]: inactive
- AC50 [13]: 27.4 µM (active)
- AC50 [14]: 25.4 µM (active)
- AC50 [10]: 81.6 µM (active)

Structure (SMILES): c1ccc(Nc2ccccc2)cc1
- outcome [15]: inactive
- AC50 [10]: 74.8 µM (active)

Structure (SMILES): O=C(c1ccccc1)C1CCCCC1
- outcome [10]: inactive

Structure (SMILES): CCCOC(=O)c1ccc(C(=O)OCCC)nc1
- outcome [15]: inactive
- outcome [10]: inactive

Structure (SMILES): CCOC(=O)C(C)Oc1ccc(Oc2nc3ccc(Cl)cc3o2)cc1 (stereo not drawn)
- outcome [9]: inactive
- AC50 [15]: 71.3 µM (active)
- outcome [10]: inactive

Structure (SMILES): CCCN(CCC)c1c([N+](=O)[O-])cc(C(F)(F)F)c(N)c1[N+](=O)[O-]
- AC50 [10]: 14.9 µM (active)

Structure (SMILES): C[C@]12CC[C@@H]3c4ccc(O)cc4C[C@@H](CCCCCCCCCS(=O)CCCC(F)(F)C(F)(F)F)[C@H]3[C@@H]1CC[C@@H]2O (stereo partly drawn)
- AC50 [10]: 10.9 µM (active)

Structure (SMILES): CC(=O)S[C@@H]1CC2=CC(=O)CC[C@]2(C)[C@H]2CC[C@@]3(C)[C@@H](CC[C@@]34CCC(=O)O4)[C@H]12
- outcome [8]: inactive
- outcome [12]: inactive
- AC50 [13]: 82.2 µM (active)
- AC50 [14]: 48.6 µM (active)

Structure (SMILES): CC(=O)[C@H]1CC[C@H]2[C@@H]3CCC4=CC(=O)CC[C@]4(C)[C@H]3CC[C@]12C
- outcome [9]: inactive
- outcome [10]: inactive

Structure (SMILES): CCN(CC)C(=O)c1cccc(C)c1
- outcome [10]: inactive

Structure (SMILES): CCOC(=O)NCCOc1ccc(Oc2ccccc2)cc1
- AC50 [10]: 50 µM (active)

Structure (SMILES): CC1(C)C(C=C(Cl)Cl)C1C(=O)OCc1cccc(Oc2ccccc2)c1 (stereo not drawn)
- outcome [6]: inactive
- outcome [8]: inactive
- outcome [12]: inactive
- AC50 [13]: 19.8 µM (active)
- AC50 [14]: 2.79 µM (active)
- AC50 [10]: 30.8 µM (active)

Structure (SMILES): CCOC(=O)c1ccc(O)cc1
- outcome [11]: inactive

Structure (SMILES): C=CCOC(Cn1ccnc1)c1ccc(Cl)cc1Cl (stereo not drawn)
- outcome [8]: inactive
- outcome [12]: inactive
- AC50 [13]: 20.5 µM (active)
- AC50 [14]: 11.6 µM (active)
- AC50 [10]: 66.4 µM (active)

Structure (SMILES): CCCCOCCOCCOCc1cc2c(cc1CCC)OCO2
- outcome [15]: inactive
- AC50 [10]: 65 µM (active)

Structure (SMILES): CCOC(=O)COc1cc(-n2ncc(C(F)(F)F)c(C)c2=O)c(F)cc1Cl
- outcome [10]: inactive

Structure (SMILES): C#C[C@]1(O)CC[C@H]2[C@@H]3CCC4=CC(=O)CC[C@@H]4[C@H]3CC[C@@]21CC
- AC50 [8]: 1.12 nM (active) and 0.357 nM (active)
- outcome [12]: inactive
- AC50 [13]: 0.451 µM (active)
- outcome [13]: inactive
- AC50 [14]: 1 µM (active)
- outcome [14]: inactive

Structure (SMILES): CCCN(CCC)C(=O)SCC
- outcome [10]: inactive

Structure (SMILES): COC(=O)c1ccc(I)cc1S(=O)(=O)NC(=O)Nc1nc(C)nc(OC)n1
- outcome [10]: inactive
- outcome [11]: inactive

Structure (SMILES): CCCCCCC(C)OC(=O)COc1nc(F)c(Cl)c(N)c1Cl (stereo not drawn)
- outcome [9]: inactive
- AC50 [10]: 22.9 µM (active)

Structure (SMILES): COc1c(Cl)ccc(Cl)c1C(=O)O
- outcome [10]: inactive
- outcome [11]: inactive

Structure (SMILES): c1ccc2[nH]c(-c3cscn3)nc2c1
- AC50 [10]: 39.2 µM (active)
- AC50 [11]: 34.5 µM (active)

Structure (SMILES): CCOC(=O)C(C)Oc1ccc(Oc2cnc3cc(Cl)ccc3n2)cc1 (stereo not drawn)
- outcome [10]: inactive
